Some test systems named below: BT-549 breast; MDA-MB-435 melanoma; SW-620 colon; MCF7 breast; HCT-116 colon; HCC-2998 colon; KM12 colon.
Assay in all cases: NCI-60 one-dose screen, 48 h (100 = growth as untreated, 0 = no growth, -100 = all killed)
Common to all, as to conditions: 10 µM

This is an account of results in PubChem BioAssay (NCI).

About 83,000 compounds went through this panel and 20% of them were active in at least one assay; those are over-represented in the sample as a whole.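 Each cell line was grown in a 96-well plate and treated with one concentration of compound for 48 hours. Values below 10 were considered active.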 Values without a mark were called inactive. The source made the active and inactive calls.

On to `CN(C)CCS(=O)(=O)CCN(C)C`, for which the growth was 101% with BT-549 breast; 116% in the assay with MDA-MB-435 melanoma; 94.5% in the assay with SW-620 colon; 107% with MCF7 breast; 96.9% in the assay on HCT-116 colon; 102% in the assay on HCC-2998 colon. The growth with KM12 colon was 99.6%.
For the molecule `Cn1c([N+](=O)[O-])cnc1/C=C1\Oc2ccccc2C1=O`, the growth is -28.6% (active) with BT-549 breast; -86.8% (active) with MDA-MB-435 melanoma; -36.3% (active) in the assay on SW-620 colon; 1.82% (active) in the assay with MCF7 breast; 1.88% (active) in the assay on HCT-116 colon; -73.6% (active) with HCC-2998 colon. Further, the growth in the assay on KM12 colon was -17.4% (active).
Take `CCOC(=O)CCC(NC(=O)c1ccc(N)cc1)C(=O)OCC` (stereo unspecified): the growth with BT-549 breast is 44.8%; in the assay with MDA-MB-435 melanoma it was 117%; with SW-620 colon, 107%; with MCF7 breast, 103%; in the assay on HCT-116 colon, 106%; in the assay on HCC-2998 colon, 105%. In the assay with KM12 colon, the growth was 106%.
Turning to `COc1ccc(S(=O)(=O)Nc2c(/C=C\c3cc(OC)c(OC)c(OC)c3)ccc(OC)c2O)cc1`, the growth with BT-549 breast was 40.6%; with MDA-MB-435 melanoma, -39.4% (active); in the assay on SW-620 colon it was 23.4%; in the assay with MCF7 breast, 10.9%; with HCT-116 colon it was -6.66% (active); in the assay on HCC-2998 colon, 13.3%. Moreover, the growth with KM12 colon is -4.97% (active).
For the molecule `COc1cc(-c2nn3c(/C=C4/C(=O)Nc5ccccc54)c(-c4ccc(C)cc4)nc3s2)cc(OC)c1OC`, the growth is 22.8% in the assay on BT-549 breast; 33.6% in the assay with MDA-MB-435 melanoma; 54.8% in the assay with SW-620 colon; 39.4% in the assay on MCF7 breast; 24% with HCT-116 colon; 85.1% in the assay on HCC-2998 colon. Moreover, the growth with KM12 colon was 51%.
Regarding `Nc1c(C(=O)Nc2cccc(Br)c2)sc2nc3c(cc12)C(O)CCC3` (stereo unspecified), the growth with BT-549 breast is 45.2%; in the assay on MDA-MB-435 melanoma, -42.1% (active); with SW-620 colon it was 36.4%; with MCF7 breast it was 21%; with HCT-116 colon, 16.4%; in the assay on HCC-2998 colon, 31.5%. In addition, the growth in the assay on KM12 colon was 22.8%.
On to `O=C(Nc1cccc(-n2cc(-c3ccncc3)c(-c3cc(O)cc(Cl)c3)n2)c1)c1cc(C(F)(F)F)cc(C(F)(F)F)c1`, for which the growth in the assay on BT-549 breast was 73.4%; in the assay on MDA-MB-435 melanoma it was 45.6%; in the assay on SW-620 colon it was 61%; in the assay on MCF7 breast, 23%; in the assay on HCT-116 colon, 24.5%; in the assay with HCC-2998 colon, 28.9%. In addition, the growth in the assay with KM12 colon is 21.2%.
As to `COc1ccc2c(c1)-c1c(c3cc(OC)ccc3n(CCN(C)C)c1=O)C2=O`, the growth was 64.2% in the assay on BT-549 breast; 21.8% in the assay with MDA-MB-435 melanoma; -8.7% (active) in the assay with SW-620 colon; -0.273% (active) with MCF7 breast; -21.2% (active) in the assay on HCT-116 colon; 34.9% in the assay with HCC-2998 colon. For the same molecule, in the assay with KM12 colon, the growth is 8.92% (active).
With `COc1cc(Cl)cc(-c2nn(-c3cccc(NC(=O)c4ccc(N5CCOCC5)c(C(F)(F)F)c4)c3)cc2-c2ccncc2)c1`, the growth with BT-549 breast was 73%; with MDA-MB-435 melanoma, 63.4%; in the assay with SW-620 colon it was 69.2%; in the assay with MCF7 breast, 45.3%; in the assay on HCT-116 colon it was 47.7%; with HCC-2998 colon, 52.3%. Further, in the assay on KM12 colon, the growth is 38.4%.
`COc1ccc(S(=O)(=O)NCCCNc2nccc(-c3c(-c4ccc(F)cc4)nc4sccn34)n2)cc1`: the growth in the assay on BT-549 breast is 70.6%; in the assay with MDA-MB-435 melanoma it was 27.9%; with SW-620 colon it was 74.8%; with MCF7 breast, 33.6%; in the assay on HCT-116 colon, 42.1%; with HCC-2998 colon, 65.5%. In addition, the growth in the assay on KM12 colon is 40.6%.
Regarding `O=C(Nc1ccncc1)C(=O)c1cn(S(=O)(=O)c2ccc(F)cc2)c2ccccc12`, the growth was 36.9% in the assay on BT-549 breast; -20.3% (active) in the assay on MDA-MB-435 melanoma; 12% with SW-620 colon; 12.6% with MCF7 breast; 11.6% in the assay with HCT-116 colon; 61.6% in the assay on HCC-2998 colon. Besides, in the assay on KM12 colon, the growth was 18.1%.
`COC(=O)[C@@H]1[C@H](O)[C@H](C)[C@H](O)[C@@](C)(O)/C=C\C=C(C)C(=O)Nc2c(C)c(OC(C)=O)c3c(c2O)C(=O)C(C)=C2OCOC(=C23)C(C)=C[C@@](C)(O)[C@H](O)[C@@H](C)[C@H]1OC(C)=O`: the growth in the assay with BT-549 breast was 105%; with MDA-MB-435 melanoma it was 105%; with SW-620 colon, 124%; with MCF7 breast it was 114%; in the assay on HCT-116 colon, 114%; in the assay on HCC-2998 colon, 120%. In the assay on KM12 colon, the growth is 112%.
As to `O=C(c1cccs1)c1ccccc1Cc1ccccc1`, the growth in the assay on BT-549 breast is 106%; in the assay on MDA-MB-435 melanoma, 103%; in the assay on SW-620 colon it was 104%; in the assay on MCF7 breast it was 102%; in the assay on HCT-116 colon, 113%; in the assay with HCC-2998 colon it was 114%. Also, the growth with KM12 colon was 104%.
As for `N=C1c2nc3n(c2C(=O)c2nc4n(c21)CCCC4)CCCC3`, the growth is -37.2% (active) with BT-549 breast; -82.5% (active) in the assay on MDA-MB-435 melanoma; 23.7% in the assay on SW-620 colon; -6.98% (active) in the assay with MCF7 breast; 65.8% in the assay with HCT-116 colon; 87.3% with HCC-2998 colon. Moreover, the growth in the assay with KM12 colon was 66.7%.
As for `C=C(C(=O)c1ccccc1)C(NC(C)(C)C)c1ccccc1` (stereo unspecified), the growth with BT-549 breast is 34.8%; in the assay on MDA-MB-435 melanoma it was 7.63% (active); with SW-620 colon, -19.7% (active); in the assay with MCF7 breast, 9.57% (active); in the assay on HCT-116 colon it was -90.6% (active); in the assay on HCC-2998 colon, 1.14% (active). Further, the growth in the assay with KM12 colon is 25.8%.
As to `CCCCCC(=O)c1ccc(OCCCN2CCN(C(=O)OCC)CC2)cc1`, the growth is 91.4% with BT-549 breast; 98.8% in the assay on MDA-MB-435 melanoma; 93.2% in the assay on SW-620 colon; 93% in the assay on MCF7 breast; 75.6% with HCT-116 colon; 96.9% in the assay on HCC-2998 colon. For the same molecule, the growth with KM12 colon was 94.4%.
On to `COc1cccc(C(=O)Nc2ccc(CN3CCc4nc5cc(OC)c(OC)cc5cc43)cc2)c1`, for which the growth in the assay on BT-549 breast is 65%; in the assay with MDA-MB-435 melanoma, 39.5%; in the assay with SW-620 colon, 59%; in the assay with MCF7 breast, 12%; in the assay on HCT-116 colon, 38.9%; in the assay on HCC-2998 colon, 14.1%. Moreover, the growth in the assay on KM12 colon was 16.4%.
With `NC(=O)CC1(c2ccccc2)CCCCC1`, the growth was 102% with BT-549 breast; 109% in the assay with MDA-MB-435 melanoma; 108% with SW-620 colon; 96.4% in the assay with MCF7 breast; 95.6% in the assay with HCT-116 colon; 102% with HCC-2998 colon. For the same molecule, in the assay on KM12 colon, the growth was 101%.
